Measurements as given in PubChem BioAssay (NCATS).
Inconclusive results are not listed. Active and inactive are the calls of the source. Calls follow the shape of the dose curve; as a rule, active = well fitted inhibition curve with a large enough effect; inconclusive = small, poorly fitted or top-dose-only effect; inactive = flat fitted curve, though single readings scatter.

The molecules below were run against Dual specificity protein kinase CLK4 (Homo sapiens) (UniProt Q9HAZ1) (assay: qHTS Assay for Inhibitors of CDC-like Kinase 4 (ADP-FP Assay) (AID 1795; also: nearly all actives have a fitted effect of over 60% in size;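 as to activity change, negative = inhibition: recombinant human CLK4 phosphorylating RS repeat peptide at 1 µM ATP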)). Conditions: Transcreener ADP fluorescence polarization; series mostly up to 50 µM; activity change, negative = inhibition: at the top concentration.
Dual specificity protein kinase CLK4 (Homo sapiens), sequence (Q9HAZ1 whole entry, looked up): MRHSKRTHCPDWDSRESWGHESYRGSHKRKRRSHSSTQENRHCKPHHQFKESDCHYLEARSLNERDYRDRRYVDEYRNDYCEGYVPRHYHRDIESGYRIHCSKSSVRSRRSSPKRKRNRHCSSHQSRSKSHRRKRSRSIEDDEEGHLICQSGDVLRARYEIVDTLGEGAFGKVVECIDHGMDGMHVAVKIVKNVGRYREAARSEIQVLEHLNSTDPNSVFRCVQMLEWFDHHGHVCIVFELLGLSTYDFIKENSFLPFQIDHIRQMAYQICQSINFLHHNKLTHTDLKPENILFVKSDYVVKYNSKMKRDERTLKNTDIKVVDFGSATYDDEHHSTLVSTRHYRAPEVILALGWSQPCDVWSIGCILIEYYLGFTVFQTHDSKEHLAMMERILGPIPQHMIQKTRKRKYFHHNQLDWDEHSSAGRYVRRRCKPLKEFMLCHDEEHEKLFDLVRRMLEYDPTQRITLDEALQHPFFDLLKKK
Description: NIH Molecular Libraries Probe Production Centers Network [MLPCN] NIH Chemical Genomics Center [NCGC] MLPCN Grant: 1R03MH084827-01 Assay Submitter (PI): Tom Misteli NCGC Assay Overview: Clk4 (Invitrogen cat # PV3839) was assayed using ATP and the RS repeat peptide (AnaSpec cat # 61722) as substrates using Transcreener (trade mark), a competitive fluorescence polarization (FP) assay. For the present assay, we used the Orange TranscreenerTM ADP2 (BellBrooks Labs, Madison, Wis) detection system to monitor ADP production in the kinase reaction. […] This allows the ADP tracer to freely rotate leading to a decrease in the observed FP value. The amount of ADP produced can then be calculated using a calibration curve. The positive control for the assay was TG003 (Sigma-Aldrich, cat # 300801-52-9) which is a Clk4 inhibitor [2].
NCGC Assay Protocol Summary: Two uL/well of substrate-buffer solution (100 uM RS peptide, 1 uM ATP, 25 mM Tris pH7.5, 10 mM MgCl2, 0.5 mM EGTA, 2.5 mM DTT, 0.01% Triton X-100 final concentration) was dispensed into 1,536-well assay plates (Greiner, solid black medium-binding plates) with Aurora Discovery BioRAPTR Flying Reagent Dispenser (FRD; Beckton-Dickenson). Using a Kalypsys pin tool equipped with a 1,536-pin tool, 23 nL of compound solution was transferred to the assay plate. Two uL/well Clk4-buffer solution (6.25 nM Clk4, 25 mM Tris pH 7.5, 10 mM MgCl2, 0.5 mM EGTA, 2.5 mM DTT, 0.01% Triton X-100, final concentration) was then added using the FRD yielding a total kinase reaction volume of 4 uL/ well. Then 4 uL/well of detection mixture (4 nM orange fluorescent tracer, 1 ug/mL ADP antibody, final concentration) was then added after an hour and the polarization signal was measured using the EnVision plate reader (PerkinElmer, Waltham, MA) after 30 min of room temperature incubation using the following filters and program settings: BODIPY TMR FP dual Enh mirror (barcode 682); BODIPY-TMR 531 (barcode 105) excitation; BODIPY-TMR FP P/S polarized 595 nm filters (barcodes 210 and 211, respectively); 100% light; 150 flashes; 1.35 G-factor; Detector gains were 685 for the 1st detector; 630 for the 2nd detector.
% is scaled to controls: 0 for no effect and ±100 for the full control effect; potency is read from the fitted curve at half-maximal effect.

Activity change, negative = inhibition, inactive:
Cn1c(=O)c(-c2ccc(F)c(F)c2)nc2cncnc21 -0.613%, COc1ncc2nc(-c3ccc(F)cc3)c(=O)n(Cc3cccs3)c2n1 5.82%, COc1cccc(Cn2c(=O)c(-c3ccc(Cl)cc3)nc3cncnc32)c1 6.06%, COc1ccccc1CNc1cc(-c2ccccc2OC)ncn1 -7.96%, COc1ccccc1CNc1ncncc1-c1cccc(NS(C)(=O)=O)c1 -2.47%, COc1ccc(-c2nc3cnc(N(C)C)nc3n(Cc3ccc(F)cc3)c2=O)cc1 7.5%, COc1cccc(-c2nccc(NCc3cnc(C)cn3)n2)c1 -19.4%, CCNc1ncc2nc(-c3ccc(F)cc3)c(=O)n(C)c2n1 12.6%, N#CCCn1c(=O)cnc2cnc(Oc3cccc(Cl)c3)nc21 1.91%, CCNc1ncc2nc(-c3cccs3)c(=O)n(Cc3cccc(OC)c3)c2n1 7.42%, COc1ccc(-n2c(=O)c(-c3ccccc3)nc3cncnc32)cc1 7.5%, Cc1noc(C)c1-c1nccc(NCc2ccccc2)n1 -15.2%, CN(C)c1ncnc2ccc(-c3ccccc3C(F)(F)F)cc12 -21.1%, O=c1c(-c2ccc(F)cc2)nc2cnc(N3CCOCC3)nc2n1CCc1ccccc1 6.54%, CN(C)c1ncnc2ccc(-c3cccc(C#N)c3)cc12 -7.58%, COCCNc1nc(-c2ccccc2C(F)(F)F)nc2ccccc12 -16.7%, COc1cccc(Cn2c(=O)c(-c3ccccc3)nc3cncnc32)c1 7.66%, COc1cccc(-c2cncnc2NCc2cccs2)c1 -23.7%, CN1CCN(c2cc(-c3ccccc3Cl)ncn2)CC1 2.87%, Cc1nc2cncnc2n(Cc2ccccc2Cl)c1=O 0%, Cc1ccccc1-c1cc(N(C)Cc2ccco2)ncn1 6.05%, CCNc1ncc2nc(-c3cccs3)c(=O)n(Cc3ccc(F)cc3)c2n1 13.6%, CCNc1ncc2nc(-c3ccccc3)c(=O)n(C)c2n1 5.58%, COc1cccc(Cn2c(=O)c(-c3cccc(C#N)c3)nc3cnc(OC)nc32)c1 -9.09%, COc1ccc(CNc2ncncc2-c2ccc(C(=O)N(C)C)cc2)c(OC)c1 7.1%, COc1cccc(Cn2c(=O)c(-c3cc(F)cc(F)c3)nc3cnc(N4CCNCC4)nc32)c1 1.61%, COc1ccccc1-c1nc(N(C)Cc2ccco2)c2ccccc2n1 4.75%, O=c1c(-c2ccc(F)cc2)nc2cncnc2n1Cc1ccccc1 4.07%, CN(C)C(=O)c1ccc(-c2nccc(NCc3cccs3)n2)cc1 -2.23%, Cc1cnc(CNc2cc(-c3ccccc3C)ncn2)cn1 -18.9%, O=c1c(-c2cc(F)cc(F)c2)nc2cncnc2n1C1CC1 2.3%, COCCn1c(=O)c(C)nc2cnc(Oc3cccc(Cl)c3)nc21 6.05%, CCNc1ncc2nc(CCc3ccccc3)c(=O)n(Cc3ccc(F)cc3)c2n1 10.5%, COc1cccc(Cn2c(=O)c(-c3cc(F)cc(F)c3)nc3cnc(N4CCOCC4)nc32)c1 8.65%

Potency, active:
c1nc(NCCN2CCOCC2)c2cc(-c3ccoc3)ccc2n1 0.355 µM, N#Cc1ccccc1-c1ccc2ncnc(NC3CC3)c2c1 7.08 µM, Clc1ccccc1-c1nc(NCc2cccs2)c2ccccc2n1 12.6 µM, Cc1ccccc1-c1nc(NC2CC2)c2ccccc2n1 10 µM, COc1cccc(-c2nccc(N(C)Cc3ccco3)n2)c1 7.94 µM, Cc1noc(C)c1-c1ccc2ncnc(Nc3ccccc3)c2c1 10 µM
